For 23 targets, log2 fold change results are on record in the supplement of paper PMC10849652.

Targets with a hit are over-represented here; the source holds about 8,800 in all. About 0.5% of all pairs of compound and target were hits.

UniProt Q9UG63, sequence (Q9UG63 whole entry, looked up): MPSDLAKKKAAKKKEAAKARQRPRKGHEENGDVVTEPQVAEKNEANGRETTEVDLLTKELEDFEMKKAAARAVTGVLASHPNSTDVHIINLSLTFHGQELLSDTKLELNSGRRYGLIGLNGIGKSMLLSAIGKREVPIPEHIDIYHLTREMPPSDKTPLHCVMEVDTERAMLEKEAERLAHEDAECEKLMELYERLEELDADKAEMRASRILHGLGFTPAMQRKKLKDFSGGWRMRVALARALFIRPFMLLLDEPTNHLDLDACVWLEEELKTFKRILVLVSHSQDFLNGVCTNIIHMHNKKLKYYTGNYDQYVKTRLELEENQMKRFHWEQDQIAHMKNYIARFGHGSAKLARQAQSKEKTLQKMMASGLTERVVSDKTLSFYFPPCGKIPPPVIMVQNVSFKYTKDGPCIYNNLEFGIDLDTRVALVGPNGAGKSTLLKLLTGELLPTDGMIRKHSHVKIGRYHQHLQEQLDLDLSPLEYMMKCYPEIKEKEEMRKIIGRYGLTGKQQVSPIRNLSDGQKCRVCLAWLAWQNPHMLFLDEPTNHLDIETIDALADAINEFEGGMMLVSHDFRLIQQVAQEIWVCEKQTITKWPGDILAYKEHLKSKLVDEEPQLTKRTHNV
UniProt Q9NWX5, sequence (Q9NWX5 whole entry, looked up): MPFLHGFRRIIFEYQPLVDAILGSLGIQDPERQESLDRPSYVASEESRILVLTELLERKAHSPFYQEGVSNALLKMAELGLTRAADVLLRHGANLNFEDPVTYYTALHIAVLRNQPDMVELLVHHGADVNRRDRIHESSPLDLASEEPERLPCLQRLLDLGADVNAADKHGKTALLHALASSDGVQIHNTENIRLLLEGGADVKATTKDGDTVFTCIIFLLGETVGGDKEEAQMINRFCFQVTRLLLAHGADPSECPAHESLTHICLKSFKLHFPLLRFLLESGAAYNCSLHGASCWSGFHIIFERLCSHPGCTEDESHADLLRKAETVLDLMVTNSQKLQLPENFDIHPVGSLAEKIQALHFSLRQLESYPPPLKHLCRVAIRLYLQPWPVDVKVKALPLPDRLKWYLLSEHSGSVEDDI
UniProt O14617, sequence (O14617 whole entry, looked up): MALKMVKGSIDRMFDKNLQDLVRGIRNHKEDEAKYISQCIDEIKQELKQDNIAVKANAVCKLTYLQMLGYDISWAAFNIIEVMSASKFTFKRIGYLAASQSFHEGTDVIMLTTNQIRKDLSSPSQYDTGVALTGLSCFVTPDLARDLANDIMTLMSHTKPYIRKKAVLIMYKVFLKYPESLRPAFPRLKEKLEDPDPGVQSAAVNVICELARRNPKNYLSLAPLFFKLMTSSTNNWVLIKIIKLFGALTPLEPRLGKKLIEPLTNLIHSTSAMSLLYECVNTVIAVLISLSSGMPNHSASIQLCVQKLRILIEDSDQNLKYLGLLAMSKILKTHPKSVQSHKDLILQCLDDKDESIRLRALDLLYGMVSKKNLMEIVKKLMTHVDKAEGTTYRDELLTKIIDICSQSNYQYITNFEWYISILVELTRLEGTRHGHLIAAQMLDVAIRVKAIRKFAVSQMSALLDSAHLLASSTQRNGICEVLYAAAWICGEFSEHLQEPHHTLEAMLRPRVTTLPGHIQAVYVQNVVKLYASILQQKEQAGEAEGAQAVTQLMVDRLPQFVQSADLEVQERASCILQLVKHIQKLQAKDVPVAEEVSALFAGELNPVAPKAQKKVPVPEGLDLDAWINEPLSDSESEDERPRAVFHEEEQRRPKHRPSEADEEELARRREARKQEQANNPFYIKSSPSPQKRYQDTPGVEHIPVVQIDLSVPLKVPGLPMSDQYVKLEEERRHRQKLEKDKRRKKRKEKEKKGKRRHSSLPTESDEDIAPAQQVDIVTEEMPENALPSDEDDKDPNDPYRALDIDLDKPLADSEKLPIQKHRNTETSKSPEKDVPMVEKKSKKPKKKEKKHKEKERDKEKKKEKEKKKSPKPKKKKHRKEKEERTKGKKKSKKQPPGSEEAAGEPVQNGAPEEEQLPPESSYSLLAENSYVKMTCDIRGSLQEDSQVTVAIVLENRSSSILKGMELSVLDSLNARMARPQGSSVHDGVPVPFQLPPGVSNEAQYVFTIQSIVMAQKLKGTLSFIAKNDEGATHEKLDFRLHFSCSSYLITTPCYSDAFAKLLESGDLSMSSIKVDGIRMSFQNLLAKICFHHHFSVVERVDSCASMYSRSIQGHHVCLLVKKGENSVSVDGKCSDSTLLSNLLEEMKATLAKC
UniProt O43865, sequence (O43865 whole entry, looked up): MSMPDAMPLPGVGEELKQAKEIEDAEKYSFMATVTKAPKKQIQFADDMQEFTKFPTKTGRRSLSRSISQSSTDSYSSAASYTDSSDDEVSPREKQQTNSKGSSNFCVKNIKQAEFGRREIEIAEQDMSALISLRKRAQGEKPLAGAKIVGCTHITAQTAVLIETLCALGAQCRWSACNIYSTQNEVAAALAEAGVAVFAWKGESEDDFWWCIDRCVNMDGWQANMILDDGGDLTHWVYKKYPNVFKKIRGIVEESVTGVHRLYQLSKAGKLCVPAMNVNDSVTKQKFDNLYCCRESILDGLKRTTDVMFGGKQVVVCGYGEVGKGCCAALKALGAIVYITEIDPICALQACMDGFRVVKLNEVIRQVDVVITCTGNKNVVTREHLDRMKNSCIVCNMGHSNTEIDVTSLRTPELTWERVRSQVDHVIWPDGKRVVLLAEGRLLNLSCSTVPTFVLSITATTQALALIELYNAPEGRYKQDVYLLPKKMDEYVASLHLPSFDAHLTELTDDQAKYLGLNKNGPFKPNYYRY
UniProt O14727, sequence (O14727 whole entry, looked up): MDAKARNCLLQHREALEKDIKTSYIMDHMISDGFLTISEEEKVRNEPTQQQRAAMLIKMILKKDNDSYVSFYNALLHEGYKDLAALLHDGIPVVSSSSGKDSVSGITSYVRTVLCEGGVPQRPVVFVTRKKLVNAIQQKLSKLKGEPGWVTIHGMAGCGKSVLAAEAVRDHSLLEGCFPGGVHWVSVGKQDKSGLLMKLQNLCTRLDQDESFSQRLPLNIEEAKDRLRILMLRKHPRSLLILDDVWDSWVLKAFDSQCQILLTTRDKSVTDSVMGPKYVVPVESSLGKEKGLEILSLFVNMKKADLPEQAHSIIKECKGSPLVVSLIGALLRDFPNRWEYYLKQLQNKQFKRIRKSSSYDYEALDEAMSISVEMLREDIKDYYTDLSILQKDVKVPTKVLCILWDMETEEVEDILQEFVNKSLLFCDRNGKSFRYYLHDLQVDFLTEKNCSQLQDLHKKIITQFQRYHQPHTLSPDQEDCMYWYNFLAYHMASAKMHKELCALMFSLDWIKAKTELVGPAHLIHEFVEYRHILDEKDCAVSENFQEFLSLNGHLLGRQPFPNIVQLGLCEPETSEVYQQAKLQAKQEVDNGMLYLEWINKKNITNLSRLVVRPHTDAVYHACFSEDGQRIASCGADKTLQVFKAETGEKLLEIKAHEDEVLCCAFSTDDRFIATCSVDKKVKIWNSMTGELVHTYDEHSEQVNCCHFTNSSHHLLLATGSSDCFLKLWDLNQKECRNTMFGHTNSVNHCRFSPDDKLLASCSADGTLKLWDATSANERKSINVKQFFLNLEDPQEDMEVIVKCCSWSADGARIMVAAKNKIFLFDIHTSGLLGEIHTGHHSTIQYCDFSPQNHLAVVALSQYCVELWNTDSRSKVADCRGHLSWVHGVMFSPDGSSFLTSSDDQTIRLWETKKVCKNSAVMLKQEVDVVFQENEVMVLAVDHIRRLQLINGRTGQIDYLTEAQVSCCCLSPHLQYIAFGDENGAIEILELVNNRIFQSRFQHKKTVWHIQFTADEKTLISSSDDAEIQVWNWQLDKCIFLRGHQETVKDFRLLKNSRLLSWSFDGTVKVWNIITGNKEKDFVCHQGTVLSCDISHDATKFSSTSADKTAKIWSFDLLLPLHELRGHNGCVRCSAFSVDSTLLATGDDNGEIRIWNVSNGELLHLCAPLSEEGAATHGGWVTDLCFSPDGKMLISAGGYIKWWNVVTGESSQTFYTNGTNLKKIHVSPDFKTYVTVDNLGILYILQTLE
UniProt Q5JTZ9, sequence (Q5JTZ9 whole entry, looked up): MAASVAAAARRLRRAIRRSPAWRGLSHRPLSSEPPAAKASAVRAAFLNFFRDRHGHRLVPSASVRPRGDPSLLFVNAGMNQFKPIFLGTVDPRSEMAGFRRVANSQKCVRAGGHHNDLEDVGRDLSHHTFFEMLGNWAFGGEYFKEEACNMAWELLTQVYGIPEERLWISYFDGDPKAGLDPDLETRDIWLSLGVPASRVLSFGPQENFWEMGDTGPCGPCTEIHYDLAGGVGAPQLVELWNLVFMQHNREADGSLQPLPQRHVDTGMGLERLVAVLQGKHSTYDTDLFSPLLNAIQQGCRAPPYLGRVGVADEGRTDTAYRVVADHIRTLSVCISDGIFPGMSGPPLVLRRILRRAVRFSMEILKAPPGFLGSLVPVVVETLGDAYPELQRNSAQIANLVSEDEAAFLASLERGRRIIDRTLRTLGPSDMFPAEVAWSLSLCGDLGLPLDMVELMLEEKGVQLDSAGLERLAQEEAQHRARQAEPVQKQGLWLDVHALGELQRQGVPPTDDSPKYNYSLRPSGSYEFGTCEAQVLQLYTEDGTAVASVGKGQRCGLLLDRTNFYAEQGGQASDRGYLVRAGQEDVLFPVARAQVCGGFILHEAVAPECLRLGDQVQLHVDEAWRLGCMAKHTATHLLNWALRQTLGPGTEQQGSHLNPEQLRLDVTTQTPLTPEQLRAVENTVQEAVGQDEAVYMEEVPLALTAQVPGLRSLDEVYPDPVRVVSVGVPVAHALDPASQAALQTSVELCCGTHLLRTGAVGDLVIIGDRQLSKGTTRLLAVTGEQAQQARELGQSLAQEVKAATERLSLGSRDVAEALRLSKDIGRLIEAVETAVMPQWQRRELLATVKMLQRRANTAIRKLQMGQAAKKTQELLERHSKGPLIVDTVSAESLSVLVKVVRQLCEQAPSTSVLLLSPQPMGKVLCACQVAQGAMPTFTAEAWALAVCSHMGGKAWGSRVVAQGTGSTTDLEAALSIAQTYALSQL

Compound in this test: CN1CCc2c(c3ccccc3n2Cc2ccc(C(=O)NO)cc2)C1 [Tubastatin A]
Description: log2 fold change, soluble protein after heating vs DMSO (PISA); higher = thermal stabilisation; K562 lysate, 10 uM; active = over 0.2 and 3.5 SD of the protein, either way, in both replicates (recomputed). In a few lines: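 K562 pellets were dounce-homogenised in PBS pH 7.4 containing 1 mM MgCl2, and the crude extract, at 1 mg/mL protein, was exposed to 10 μM compound for 30 min. Aliquots were heated for 3 min across 48°C-58°C, pooled, brought to 0.5% NP-40 at 4°C and spun at 21,000xg for 90 min, with the supernatant taken as soluble protein. TMTpro 16plex LC-MS/MS with equalised channel sums quantified that protein. Values are log-two fold changes in thermal stability relative to solvent controls, taken from duplicates.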
On to ABCF3 (UniProt Q9NUQ8), for which the log2 fold change is -0.172 (inactive).

For the target AP3D1 isoform 5 (UniProt O14617), the log2 fold change is -0.048 (inactive).

In the case of APAF1 (UniProt O14727), the log2 fold change was -0.174 (inactive).

With AGL (UniProt P35573), the log2 fold change is -0.099 (inactive).

As to ANKRD27 (UniProt Q96NW4), the log2 fold change was -0.118 (inactive).

Turning to AKR1B1 (UniProt P15121), the log2 fold change is 0.023 (inactive).

Regarding AFF1 isoform 2 (UniProt P51825), the log2 fold change was 0.052 (inactive).

ANXA1 (UniProt P04083): the log2 fold change is -0.005 (inactive).

With AARS2 (UniProt Q5JTZ9), the log2 fold change was -0.093 (inactive).

As to AKAP8L (UniProt Q9ULX6), the log2 fold change is -0.183 (inactive).

Regarding AHCYL1 (UniProt O43865), the log2 fold change is -0.096 (inactive).

With ADRM1 (UniProt Q16186), the log2 fold change was -0.064 (inactive).

On to ALDH6A1 (UniProt Q02252), for which the log2 fold change is 0.43 (active).

Regarding ACACA isoform 4 (UniProt Q13085), the log2 fold change is -0.115 (inactive).

Take ASCC2 (UniProt Q9H1I8): the log2 fold change was -0.105 (inactive).

As to ACBD6 (UniProt Q9BR61), the log2 fold change is -0.15 (inactive).

Consider ALG13 (UniProt Q9NP73), for which the log2 fold change is -0.065 (inactive).

On to AMD1 (UniProt P17707), for which the log2 fold change was -0.084 (inactive).

Take AK4 (UniProt P27144): the log2 fold change is 0.036 (inactive).

As for AIFM2 (UniProt Q9BRQ8), the log2 fold change was 0.044 (inactive).

As to ASB6 (UniProt Q9NWX5), the log2 fold change was 0.014 (inactive).

Consider ABCF2 isoform 2 (UniProt Q9UG63), for which the log2 fold change was -0.169 (inactive).

ARGLU1 (UniProt Q9NWB6): the log2 fold change is 0.018 (inactive).
